# Assay results as given in PubChem BioAssay.
# Active and inactive are the calls of the source. Unless noted, no rule for the calls is given here.
# Key:
# [1] = resazurin metabolic signal in HepG2 cells – cell-based, resazurin fluorescence, 24 h, PK04 Diversity Set, profiling panel (AID 1172); details: HepG2 viability, higher = more signal
# [2] = budding yeast growth changes without added modifier – OD600, strain BY4716, 24 h, basal condition, primary screen (AID 1173); details: S. cerevisiae BY4716 growth, OD600, 24 h; higher = more signal, called active from +8 up or from −8 down
# [3] = viability profiling in MM1S myeloma cells – cell-based, resazurin fluorescence, basal, 24 h, PK04 Diversity Set, profiling panel (AID 1174); details: higher = more signal, called active from +8 up or from −8 down;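 also: MM1S multiple myeloma cell line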
# [4] = molecular target: Dihydroorotate dehydrogenase (quinone), mitochondrial (Plasmodium falciparum (isolate 3D7)) (UniProt Q08210); assay: inhibition of P. falciparum DHODH – biochemical, C-terminal His tag, absorbance 600 nm, primary screen (AID 1175); details: PfDHODH enzyme, DCIP absorbance 600 nm; higher = more signal, called active from +8 up or from −8 down;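 also: recombinant parasite enzyme with a five histidine tag at its C terminus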
# Sequence of Dihydroorotate dehydrogenase (quinone), mitochondrial (Plasmodium falciparum (isolate 3D7)) (Q08210 whole entry, looked up): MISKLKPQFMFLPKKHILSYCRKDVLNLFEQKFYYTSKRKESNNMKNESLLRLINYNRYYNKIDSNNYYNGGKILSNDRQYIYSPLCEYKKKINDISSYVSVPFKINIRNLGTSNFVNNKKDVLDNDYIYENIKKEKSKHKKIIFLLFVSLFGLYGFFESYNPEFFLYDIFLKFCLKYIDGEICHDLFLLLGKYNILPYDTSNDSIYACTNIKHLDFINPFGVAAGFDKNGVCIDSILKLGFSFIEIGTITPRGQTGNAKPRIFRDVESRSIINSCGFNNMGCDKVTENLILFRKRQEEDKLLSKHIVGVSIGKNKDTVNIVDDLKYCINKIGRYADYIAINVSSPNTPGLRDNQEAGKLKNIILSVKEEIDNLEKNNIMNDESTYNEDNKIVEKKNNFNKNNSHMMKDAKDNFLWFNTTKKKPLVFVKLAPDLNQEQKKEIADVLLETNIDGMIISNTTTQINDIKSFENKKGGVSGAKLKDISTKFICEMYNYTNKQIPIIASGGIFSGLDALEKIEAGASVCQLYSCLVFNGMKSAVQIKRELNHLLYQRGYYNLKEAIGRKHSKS
# [5] = inhibition of PAO1 biofilm formation – strain PAO1, LB-PBS medium, absorbance 600 nm, primary screen (AID 1176); details: P. aeruginosa PAO1 growth/biofilm, A600, 12 h; higher = more signal
# [6] = growth modulation of vineyard yeast isolate – strain RM11-1a, OD600, basal, 24 h, primary screen (AID 1177);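 also: cultures grown under basal conditions with no added stressor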; details: S. cerevisiae RM11-1a growth, OD600, 24 h; higher = more signal, called active from +8 up or from −8 down
# [7] = growth of efflux-deficient E. coli DRC39 – strain DRC39, OD650, 24 h, E. coli filamentation inducers, primary screen (AID 1178);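 also: growth measured as culture turbidity by optical density at 650 nm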; details: E. coli DRC39 acrAB, higher = more signal, called active from +8 up or from −8 down
# [8] = growth of efflux-deficient E. coli DRC39 – strain DRC39, OD650, 48 h, E. coli filamentation inducers, primary screen (AID 1179);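 also: screen aims at cell division blockers that make cells filament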; details: E. coli DRC39 delta-acrAB growth, higher = more signal, called active from +8 up or from −8 down
# [9] = viability profiling in RPMI8226 myeloma cells – cell-based, resazurin fluorescence, basal, 24 h, PK04 Diversity Set, profiling panel (AID 1180); details: higher = more signal;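 also: RPMI8826 multiple myeloma cell line at 5000 cells per well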
# [10] = molecular target: E3 ubiquitin-protein ligase XIAP (Homo sapiens) (UniProt P98170); assay: small molecules binding XIAP protein – biophysical, small-molecule microarray, fluorescence 635 nm, primary screen (AID 1181); details: higher = more signal;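 also: score merges 667 nm emission and signal to noise over triplicate slides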
# Sequence of E3 ubiquitin-protein ligase XIAP (Homo sapiens) (P98170 whole entry, looked up, the tested form may be a part): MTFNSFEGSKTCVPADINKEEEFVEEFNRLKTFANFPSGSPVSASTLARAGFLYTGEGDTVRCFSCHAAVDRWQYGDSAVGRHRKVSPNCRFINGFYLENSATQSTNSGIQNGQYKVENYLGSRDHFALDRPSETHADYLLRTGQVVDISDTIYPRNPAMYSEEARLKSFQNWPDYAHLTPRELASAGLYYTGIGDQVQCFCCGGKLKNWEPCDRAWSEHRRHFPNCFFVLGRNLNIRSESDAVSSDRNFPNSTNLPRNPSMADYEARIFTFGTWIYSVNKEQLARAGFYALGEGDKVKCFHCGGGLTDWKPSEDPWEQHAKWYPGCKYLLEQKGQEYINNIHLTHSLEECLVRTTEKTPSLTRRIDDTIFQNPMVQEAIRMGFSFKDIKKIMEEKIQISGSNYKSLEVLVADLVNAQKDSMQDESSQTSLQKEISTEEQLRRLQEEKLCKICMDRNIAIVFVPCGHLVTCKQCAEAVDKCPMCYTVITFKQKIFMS
# [11] = tested on: XIP peptide (Xip251-270) binding; assay: XIP fragment 251-270 binding compounds – biochemical, small-molecule microarray, fluorescence 635/667 nm, 0.1 µg/mL protein, primary screen (AID 1182); details: fluorescent protein binding, 635 nm, higher = more signal, called active from +8 up or from −8 down
# XIP peptide (Xip251-270) = assay: compounds binding XIP fragment 251-270 – biochemical, small-molecule microarray, fluorescence 635/667 nm, 0.5 µg/mL protein, primary screen (AID 1183); details: fluorescence 635 nm, higher = more signal
# [12] = blood-stage malaria parasite viability loss – strain 3D7, DAPI fluorescence, 100 nL, primary screen (AID 1184);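 also: parasites grown inside human red blood cells in medium with human serum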; details: P. falciparum 3D7 growth, 3 d, higher = more signal
# [13] = molecular target: Homeobox protein Hox-A13 (Mus musculus) (UniProt Q62424); assay: disruptors of Hoxa13 oligonucleotide interaction – biochemical, fluorescence polarization, labeled oligonucleotide, primary screen (AID 1185); details: Hoxa13:DNA binding, 15 min, higher = more signal, called active from +8 up or from −8 down
# Sequence of Homeobox protein Hox-A13 (Mus musculus) (Q62424 whole entry, looked up): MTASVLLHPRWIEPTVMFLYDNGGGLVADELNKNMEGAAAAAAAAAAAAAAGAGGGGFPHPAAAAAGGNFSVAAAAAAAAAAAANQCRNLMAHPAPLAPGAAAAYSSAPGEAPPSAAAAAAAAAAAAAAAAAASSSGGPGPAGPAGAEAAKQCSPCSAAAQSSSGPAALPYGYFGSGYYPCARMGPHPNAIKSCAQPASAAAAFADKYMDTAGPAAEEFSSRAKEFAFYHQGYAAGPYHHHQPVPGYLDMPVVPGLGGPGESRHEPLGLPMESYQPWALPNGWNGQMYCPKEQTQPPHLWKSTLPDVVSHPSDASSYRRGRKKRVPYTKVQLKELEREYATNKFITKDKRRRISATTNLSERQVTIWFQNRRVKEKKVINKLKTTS
# [14] = blockers of DNA damage checkpoint Chk1 activation – imaging, HeLa, hydroxyurea, phospho-Chk1 antibody, percent positive cells, primary screen (AID 1186); details: hydroxyurea-induced phospho-Chk1 immunofluorescence imaging, higher = more signal
# [15] = blockers of DNA damage checkpoint Chk1 activation – imaging, HeLa, hydroxyurea, phospho-Chk1 nuclear intensity, primary screen (AID 1187); details: hydroxyurea-induced phospho-Chk1 immunofluorescence imaging, higher = more signal
Compound,z-score [1],z-score [2],z-score [3],composite z-score [4],z-score [5],z-score [6],z-score [7],z-score [8],z-score [9],composite z-score [10],composite z-score [11],composite z-score (XIP peptide (Xip251-270)),z-score [12],z-score [13],z-score [14],z-score [15]
COCCOC(=O)N1C(=O)[C@@]2(c3cc(C#CC4=CCCCC4)ccc31)[C@H](c1ccc(OCCO)cc1)N1[C@H](c3ccccc3)[C@H](c3ccccc3)OC(=O)[C@H]1[C@@H]2C(=O)N1CCCCCCC1,-0.748,-0.747 (inactive),-0.168 (inactive),-0.859 (inactive),3.23 (inactive),-0.766 (inactive),-0.363 (inactive),0.817 (inactive),-0.435,0.248,1.32 (inactive),0.822,-2.06,-15.2 (active),-0.002 (inactive),0.437 (inactive)
C=CCC(OC(C)=O)[C@@H]1[C@@H](N(Cc2cccc3ccccc23)C(=O)c2cccc3ccccc23)c2cc(OCCCO)ccc2N1C(=O)Cc1ccc2ccccc2c1 (some centres undefined),0.414,-0.599 (inactive),-0.41 (inactive),-0.373 (inactive),-0.723 (inactive),-0.0264 (inactive),0.632 (inactive),0.334 (inactive),-0.0924,0.452,0.457 (inactive),-0.716,-1.35,-2.12 (inactive),0.233 (inactive),0.42 (inactive)
CC(C)C(=C=CC[C@@H](O)c1cccc(OCCO)c1)CCO,0.545,-1.15 (inactive),0.265 (inactive),-1.1 (inactive),0.2 (inactive),0.0632 (inactive),0.546 (inactive),0.423 (inactive),0.336,-0.127,0.202 (inactive),0.42,-0.115,-1.53 (inactive),-0.19 (inactive),0.247 (inactive)
CC(C)C[C@@H]1NC(=O)[C@H]2C[C@@H](C(=O)NCCCCCNC(=O)CS)[C@@H](c3ccc(O)cc3)N2C1=O,-2.15,0.131 (inactive),-0.297 (inactive),0.204 (inactive),0.767 (inactive),0.665 (inactive),-0.117 (inactive),-0.942 (inactive),-0.57,-0.0577,0.563 (inactive),0.692,-0.92,-3.85 (inactive),-0.37 (inactive),-0.291 (inactive)
C#CCN=C(N)N,-0.0276,-0.639 (inactive),0.111 (inactive),-0.377 (inactive),0.845 (inactive),-0.491 (inactive),-0.383 (inactive),-0.079 (inactive),0.0428,0.155,0.189 (inactive),0.391,-0.624,-0.327 (inactive),-0.351 (inactive),-0.447 (inactive)
CN1C(=O)C2C=CC(C(O)c3ccc(-c4ccccc4)s3)N(Nc3ccccc3)C2C1=O (centres undefined),-0.208,-1.02 (inactive),-1.03 (inactive),0.71 (inactive),1.6 (inactive),0.0727 (inactive),0.243 (inactive),-0.0198 (inactive),-0.985,0.148,0.844 (inactive),0.753,1.23,-4.68 (inactive),-0.11 (inactive),-0.316 (inactive)
CN(C)CCCCNC(=O)[C@H]1C[C@H]2C(=O)NCC(=O)N2[C@H]1c1cccc(OCCO)c1,1.15,0.425 (inactive),1.59 (inactive),-0.0392 (inactive),-0.711 (inactive),1.06 (inactive),0.779 (inactive),0.834 (inactive),0.158,-0.0286,0.329 (inactive),0.129,0.256,-1.62 (inactive),-0.46 (inactive),-0.538 (inactive)
CC(C)C[C@@H]1NC(=O)[C@H]2C[C@@H](C(=O)NCCCCCCNC(=O)CS)[C@@H](c3ccc(O)cc3)N2C1=O,0.102,0.153 (inactive),0.0815 (inactive),0.31 (inactive),0.932 (inactive),0.088 (inactive),0.236 (inactive),-0.0073 (inactive),-0.596,0.101,3.87 (inactive),0.409,0.214,-3.29 (inactive),1.15 (inactive),0.716 (inactive)
CN(C)C(=O)[C@]1(Cc2ccccc2CN=[N+]=[N-])N=C(c2ccc(OCCCO)cc2)O[C@@H]1c1ccccc1N=[N+]=[N-],0.142,-0.0107 (inactive),-1.54 (inactive),-0.607 (inactive),0.0533 (inactive),1.37 (inactive),0.377 (inactive),0.529 (inactive),-1.63,0.181,0.854 (inactive),0.624,-1.89,-1.57 (inactive),-0.72 (inactive),-0.903 (inactive)
COCCOC(=O)N1C(=O)[C@@]2(c3ccccc31)[C@H](C(=O)N1CCCCCCC1)[C@H]1C(=O)O[C@H](c3ccccc3)[C@H](c3ccccc3)N1[C@@H]2c1ccc(O)cc1,0.226,-0.975 (inactive),-1.51 (inactive),-0.862 (inactive),1.32 (inactive),-0.145 (inactive),-0.0831 (inactive),-0.303 (inactive),-1.03,0.782,3.54 (inactive),0.83,-0.621,2.5 (inactive),-0.391 (inactive),-0.586 (inactive)
COCCCNC(=O)[C@@]1(Sc2ccc(C)cc2)CC(=O)N(C2CCCCC2)[C@@H]1c1ccc(CO)cc1I,0.5,-0.172 (inactive),-0.326 (inactive),0.335 (inactive),0.627 (inactive),-1.09 (inactive),0.16 (inactive),0.228 (inactive),-1.66,-0.328,-0.159 (inactive),0.736,-1.39,-5.66 (inactive),0.46 (inactive),0.268 (inactive)
COc1ccc(C#Cc2ccc3c(c2)[C@]2(C(=O)N3)[C@H](C(=O)Nc3nc4ccccc4s3)[C@H]3C(=O)O[C@H](c4ccccc4)[C@H](c4ccccc4)N3[C@@H]2c2ccc(OCCO)cc2)cc1,0.839,2.43 (inactive),-0.625 (inactive),-22.3 (active),2.93 (inactive),2.53 (inactive),0.544 (inactive),0.196 (inactive),-0.639,0.0849,-0.509 (inactive),0.782,-0.668,1.71 (inactive),0.218 (inactive),-0.0348 (inactive)
O=C1OCCC=C[C@H]2OC34C=CCN(c5ccc(Cl)cc5)C(=O)[C@H]3N(CCO)C(=O)[C@@H]4C12 (some centres undefined),0.545,0.204 (inactive),0.221 (inactive),-1.45 (inactive),-0.317 (inactive),0.132 (inactive),-0.947 (inactive),-1.04 (inactive),-0.202,-0.31,-0.379 (inactive),0.561,-0.136,-5.37 (inactive),-0.399 (inactive),-0.576 (inactive)
COC(=O)[C@@]1(Cc2ccc(F)cc2)[C@H]2c3cc(C(=O)N(C)C)n(CCN4CCOCC4)c3C[C@H]2CN1C(=O)c1ccccc1,0.255,1.22 (inactive),-0.663 (inactive),-0.521 (inactive),0.0818 (inactive),0.7 (inactive),0.187 (inactive),-0.957 (inactive),0.874,0.138,0.673 (inactive),0.811,-1.45,-6.83 (inactive),-0.366 (inactive),-0.245 (inactive)
C=CCC(OC(C)=O)[C@@H]1[C@@H](N(Cc2ccc(-c3cccc(C(F)(F)F)c3)o2)C(=O)Cc2ccc(OC)cc2)c2cc(OCCCO)ccc2N1C(=O)c1ccc2ccccc2n1 (some centres undefined),-0.777,-0.791 (inactive),0.271 (inactive),-0.0941 (inactive),-0.817 (inactive),-0.188 (inactive),-0.267 (inactive),-0.446 (inactive),0.0494,0.36,-0.155 (inactive),-0.118,-2.2,-2.25 (inactive),0.401 (inactive),0.966 (inactive)
CC#CCO[Si](C#CCCCCCC)(C(C)C)C(C)C,0.296,-9.54 (active),0.486 (inactive),-0.487 (inactive),0.501 (inactive),0.0606 (inactive),-0.0081 (inactive),0.448 (inactive),0.166,-0.22,-0.0884 (inactive),0.938,-1.23,-2 (inactive),-0.156 (inactive),0.0743 (inactive)
CC(=O)NCCCC[C@@H]1NC(=O)[C@@H]2C[C@H](C(=O)NCCCCCC[N+](C)(C)C)[C@H](c3ccc(O)cc3)N2C1=O,-0.793,0.857 (inactive),-0.471 (inactive),-1.24 (inactive),-0.807 (inactive),0.0885 (inactive),-0.241 (inactive),-0.229 (inactive),-0.854,0.123,0.0817 (inactive),0.846,1.12,-2.45 (inactive),0.956 (inactive),0.817 (inactive)
CC(C)CNC(=O)[C@@H]1c2ccccc2C(=O)N(Cc2ccccc2)[C@H]1c1ccc(CO)cc1,0.768,-0.21 (inactive),-0.628 (inactive),0.13 (inactive),0.388 (inactive),-0.232 (inactive),0.278 (inactive),0.0254 (inactive),0.19,0.0785,0.906 (inactive),0.0309,-0.172,-1.68 (inactive),0.212 (inactive),-0.161 (inactive)
C#CCN([C@H](/C=C/C1CC1)[C@@H](O)Cc1ccccc1)[C@@H](Cc1ccccc1)C(=O)OC,1.82,0.0363 (inactive),1.59 (inactive),0.373 (inactive),-0.319 (inactive),0.97 (inactive),1.07 (inactive),0.968 (inactive),0.737,0.271,0.17 (inactive),-0.205,-0.752,-4.57 (inactive),-0.587 (inactive),-0.959 (inactive)
